Records with an inconclusive call do not appear. Activity calls are given as the source filed them. Calls come from the whole dose curve; as a rule, active = well fitted inhibition curve with a large enough effect; inconclusive = small, poorly fitted or top-dose-only effect; inactive = flat fitted curve, though single readings scatter.
Potency is the fitted concentration of half-maximal effect.

Sequence of Tyrosyl-DNA phosphodiesterase 1 (Homo sapiens) (Q9NUW8 whole entry, looked up): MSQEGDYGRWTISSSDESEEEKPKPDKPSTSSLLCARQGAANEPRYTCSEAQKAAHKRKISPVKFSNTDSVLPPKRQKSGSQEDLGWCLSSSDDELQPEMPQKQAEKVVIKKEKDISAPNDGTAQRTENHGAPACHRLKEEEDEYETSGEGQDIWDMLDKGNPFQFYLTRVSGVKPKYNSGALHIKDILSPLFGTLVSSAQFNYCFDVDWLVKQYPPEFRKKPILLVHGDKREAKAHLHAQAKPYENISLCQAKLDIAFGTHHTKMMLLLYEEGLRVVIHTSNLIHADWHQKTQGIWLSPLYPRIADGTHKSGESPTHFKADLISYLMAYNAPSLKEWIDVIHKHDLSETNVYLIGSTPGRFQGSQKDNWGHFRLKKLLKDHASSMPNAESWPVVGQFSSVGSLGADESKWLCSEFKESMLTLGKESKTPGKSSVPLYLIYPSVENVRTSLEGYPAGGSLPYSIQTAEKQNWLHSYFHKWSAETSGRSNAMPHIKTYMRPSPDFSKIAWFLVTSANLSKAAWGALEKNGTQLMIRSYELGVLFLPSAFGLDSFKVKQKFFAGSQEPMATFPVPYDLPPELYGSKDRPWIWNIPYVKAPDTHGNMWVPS

The assay addresses Tyrosyl-DNA phosphodiesterase 1 (Homo sapiens) (UniProt Q9NUW8). The experiment in a line: Confirmation Assay for Inhibitors of Tyrosyl-DNA Phosphodiesterase (TDP1) (AID 489007). Note: nearly all actives have a fitted effect of over 40% in size. Conditions: recombinant human TDP1 enzymatic activity, dose-response. Put shortly:
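Tdp1 1 nM + cpd, 15 min RT; add biotin/phosphotyrosine-FITC oligo 15 nM, 5 min RT; add AS donor/acceptor beads 10 ug/ml, 10 min RT; read AlphaScreen. No-enzyme wells = max signal.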
With `O=C(O)C1C2C=CC(C2)C1C(=O)NCCc1ccncc1` (stereo not given), the Potency was 100 µM (active).

On to `C=C(C)C(=O)Nc1cccc(C2=NOC3(C2)C[C@H](C(N)=O)N(C(=O)COc2ccc(Cl)cc2)C3)c1` (stereo not given in full), for which the Potency was 12.6 µM (active).

With `COc1ccccc1C1CN(c2ccccc2)N=C1c1cccs1` (stereo not given), the Potency is 25.1 µM (active).

On to `O=C(N/N=C/c1ccc2c(c1)OCO2)c1cc2ccccc2o1`, for which the Potency was 12.6 µM (active).

On to `O=C1CN(C(=O)/C=C/c2ccco2)c2ccccc2N1`, for which the Potency is 44.7 µM (active).

On to `CC1=NN(c2ccc(Cl)c(C(=O)O)c2)C(=O)/C1=C\c1ccc(-c2ccc(C(=O)O)cc2)o1`, for which the Potency is 14.1 µM (active).

For `Cc1ccc(C(=O)O)cc1-c1ccc(/C=C2\SC(=O)N(CC(=O)Nc3ccccc3)C2=O)o1`, the Potency was 6.31 µM (active).

As for `O=C(Nc1cc2c(oc1=O)CCCC2=O)c1ccc(Cl)cc1`, the Potency is 31.6 µM (active).

Turning to `CC(=O)NC1=NC(=O)/C(=C/c2cc(C)n(-c3cccc(C(=O)O)c3)c2C)S1`, the Potency was 2 µM (active).

Take `O=C(CSc1nccc(=O)[nH]1)NCc1ccco1`: the Potency is 31.6 µM (active).

For `c1ccc(N2N=C(c3cccs3)CC2c2ccco2)cc1` (stereo not given), the Potency is 112 µM (active).

On to `COc1ccc(OCc2cc(C(=O)O)c(C)o2)cc1`, for which the Potency was 10 µM (active).

For the compound `O=C(O)CCC(=O)N(Cc1cccs1)Cc1cccs1`, the Potency is 112 µM (active).

With `COc1ccc(/C=N/N=C2/NC(=O)C(CC(=O)O)S2)cc1OCc1ccc(Cl)cc1Cl` (stereo not given), the Potency was 39.8 µM (active).

In the case of `CCCCC(=O)Nc1ccc(C(=O)NNC(=O)CCc2ccccc2)cc1`, the Potency is 100 µM (active).

Regarding `Cc1cc(C=O)c(C)n1-c1ccc(Cl)c(C(=O)O)c1`, the Potency is 1.12 µM (active).

`Cc1ccnc(NS(=O)(=O)c2ccc(NC(=O)C3C4C=CC(C4)C3C(=O)O)cc2)n1` (stereo not given): the Potency was 35.5 µM (active).

For the compound `CC1(C)OC(=O)C(=Cc2ccc(-c3ccc(Cl)c(C(=O)O)c3)o2)C(=O)O1`, the Potency is 14.1 µM (active).

Turning to `Cc1nc(S/C(=C/c2ccc(OCc3ccc(C(=O)O)cc3)cc2)C(=O)O)n[nH]1`, the Potency is 35.5 µM (active).

Turning to `NC(=O)COC(=O)c1ccc(S(=O)(=O)NCc2ccco2)cc1`, the Potency is 126 µM (active).

As for `COc1ccc(CCNC(=O)c2ccc3nc(-c4ccco4)c(-c4ccco4)nc3c2)cc1OC`, the Potency was 10 µM (active).

On to `Cc1ccc(CNC(=O)c2ccc(-n3cccc3)cc2)cc1`, for which the Potency is 12.6 µM (active).

Consider `Cc1ccc(C(=O)O)cc1-n1c(C)cc(C=O)c1C`, for which the Potency is 15.8 µM (active).

On to `Cc1ccc(NC(=O)CN2C(=O)N/C(=C/c3cccn3-c3ccc(C(=O)O)cc3)C2=O)cc1`, for which the Potency was 0.282 µM (active).

Turning to `CCCn1c(SCC(=O)NC(=O)NCc2ccco2)n[nH]c1=O`, the Potency was 25.1 µM (active).

For the compound `O=C(O)c1ccc(/C=C/c2nc3sc4c(c3c(=O)[nH]2)CCC4)cc1`, the Potency was 112 µM (active).

As for `CCCCNC(=O)COC(=O)c1ccc(Cl)c(S(=O)(=O)N2CCCC2)c1`, the Potency is 100 µM (active).

In the case of `O=C1NN(c2ccccc2)C(=O)/C1=C/c1ccc(-c2ccc(Cl)c(C(=O)O)c2)o1`, the Potency was 7.08 µM (active).

Consider `CCN(c1ccccc1)S(=O)(=O)c1cc(C(=O)O)ccc1C`, for which the Potency is 12.6 µM (active).

Turning to `CCC(=O)c1ccc(CCCCCC(=O)O)s1`, the Potency is 31.6 µM (active).

With `COc1ccc2nc(N3CCCCC3)c(C#N)cc2c1`, the Potency is 31.6 µM (active).

In the case of `Cc1c(-c2ccc(Cl)cc2)oc(=O)c2c(N)n(-c3ccccc3)nc12`, the Potency was 25.1 µM (active).

Take `O=C(NN1C(=O)C2CC=C(Cl)CC2C1=O)c1ccncc1` (stereo not given): the Potency is 31.6 µM (active).

For `O=S(=O)(O)c1ccc2c(c1)-c1nc-2nc2[nH]c(nc3nc(nc4[nH]c(n1)c1ccc(S(=O)(=O)O)cc41)-c1ccc(S(=O)(=O)O)cc1-3)c1ccc(S(=O)(=O)O)cc21`, the Potency was 0.0282 µM (active).

As to `O=C(COC(=O)c1cc2c(s1)CCC2)Nc1ccc(F)cc1`, the Potency is 12.6 µM (active).

As for `Cc1ccc(/C=C2/C(=O)c3ccc(C(=O)O)cc3C2=O)o1`, the Potency was 14.1 µM (active).

On to `OC[C@@H]1[C@@H](c2ccc(Cl)cc2)C(c2cccc(Cl)c2)=NN1c1ccccc1`, for which the Potency was 50.1 µM (active).

On to `Cc1ccccc1Nc1cccc2nonc12`, for which the Potency was 100 µM (active).

For `Nc1ccc2c(c1Cl)C(=O)c1ccc(N)c(Cl)c1C2=O`, the Potency was 3.55 µM (active).

`O=C(O)c1cc(-c2ccc(/C=N/N3C(=O)C4C5C=CC(C6CC56)C4C3=O)o2)ccc1Cl` (stereo not given): the Potency is 31.6 µM (active).

The record behind these values is PubChem BioAssay (NCATS).
